For some assays here: Results with a measured potency or affinity are listed apart. Activity calls are given as the source filed them.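 How the source made its calls, unless noted: active means signal rise over 3 SD above mean of control wells given weak agonist, in both repeats and first screen; inactive means the rest.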
Assays:
[1] = test system: TRPC4 beta (transient receptor potential cation channel C4), mouse; experiment: activators of mouse TRPC4 channel, confirmation, cell-based, Fluo4 calcium, HEK293 TRPC4beta/mu-opioid, duplicates, 10 µM (AID 2426;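 active means fluorescence ratio normalized to control raised more than 50% in primary screen plus both repeat runs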); details: Fluo4 calcium fluorescence, at 10 µM; stronger effect = higher value
[2] = test system: transient receptor potential cation channel C4 beta (TRPC4), mouse; experiment: activators of mouse TRPC4 channel, confirmation, cell-based, second round, Fluo4, HEK293 TRPC4beta/mu-opioid, 1 µM (AID 2461;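 active means primary screen active and over 50% activation in each of two duplicate runs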); details: Fluo4 calcium fluorescence, at 1 µM; stronger effect = higher value
[3] = test system: TRPC4 (transient receptor potential cation channel C4 beta), mouse; experiment: positive allosteric modulators of mouse TRPC4, confirmation, cell-based, second round, Fluo-4, HEK293 TRPC4beta/mu-opioid, 1 µM (AID 2554;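 active means primary screen hit whose fluorescence ratio, in both repeats, exceeds the weak agonist control mean by 3 SD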); details: DAMGO EC20, Fluo-4 calcium flux, at 1 µM; stronger effect = higher value
[4] = test system: TRPC4 beta (transient receptor potential cation channel C4), mouse; experiment: positive allosteric modulators of mouse TRPC4, confirmation, cell-based, Fluo-4, HEK293 TRPC4beta/mu-opioid (AID 2555;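 active means primary screen hit whose calcium fluorescence ratio, in both repeats, exceeds the weak agonist control mean by 3 SD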); details: DAMGO EC20, Fluo-4 calcium flux, at 10 µM; stronger effect = higher value
[5] = target: Short transient receptor potential channel 4 (Mus musculus) (UniProt Q9QUQ5); experiment: inhibitors of mouse TRPC4 channel, confirmation, cell-based, Fluo4, HEK293 TRPC4beta/mu-opioid (AID 2636;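 active means calcium signal cut by more than 3 SD below the full-agonist control yet still positive, in both repeats and the earlier primary screen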); details: DAMGO, Fluo4 calcium flux, at 10 µM; stronger effect = higher value
Chain of Short transient receptor potential channel 4 (Mus musculus) (Q9QUQ5 whole entry, looked up): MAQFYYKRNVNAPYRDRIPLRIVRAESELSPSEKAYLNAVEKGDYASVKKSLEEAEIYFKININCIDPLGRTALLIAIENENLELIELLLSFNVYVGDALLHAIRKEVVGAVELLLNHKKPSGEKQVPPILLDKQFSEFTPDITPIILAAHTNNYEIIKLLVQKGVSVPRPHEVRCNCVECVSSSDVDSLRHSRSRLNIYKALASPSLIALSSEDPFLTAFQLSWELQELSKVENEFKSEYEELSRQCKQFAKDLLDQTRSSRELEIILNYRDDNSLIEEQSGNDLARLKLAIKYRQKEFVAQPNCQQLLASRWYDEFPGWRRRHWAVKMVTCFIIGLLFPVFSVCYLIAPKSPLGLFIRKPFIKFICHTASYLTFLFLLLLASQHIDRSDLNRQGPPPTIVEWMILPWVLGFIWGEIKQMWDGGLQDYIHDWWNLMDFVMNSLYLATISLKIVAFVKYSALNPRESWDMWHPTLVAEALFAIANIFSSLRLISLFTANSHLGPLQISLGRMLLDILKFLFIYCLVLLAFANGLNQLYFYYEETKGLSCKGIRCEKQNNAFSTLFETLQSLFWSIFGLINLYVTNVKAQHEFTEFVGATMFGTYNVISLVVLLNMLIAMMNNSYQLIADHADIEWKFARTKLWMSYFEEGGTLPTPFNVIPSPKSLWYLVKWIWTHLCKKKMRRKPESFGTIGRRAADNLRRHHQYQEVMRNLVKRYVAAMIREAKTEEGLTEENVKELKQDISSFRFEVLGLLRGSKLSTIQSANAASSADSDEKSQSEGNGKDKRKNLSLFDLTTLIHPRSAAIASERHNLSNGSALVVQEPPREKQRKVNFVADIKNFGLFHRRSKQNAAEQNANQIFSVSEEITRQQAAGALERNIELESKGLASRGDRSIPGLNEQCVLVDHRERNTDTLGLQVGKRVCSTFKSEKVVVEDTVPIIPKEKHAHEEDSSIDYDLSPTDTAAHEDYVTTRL

[6] = target: Short transient receptor potential channel 4 (Mus musculus) (UniProt Q9QUQ5); experiment: inhibitors of mouse TRPC4 channel, confirmation, cell-based, second round, Fluo4, HEK293 TRPC4beta/mu-opioid, 1 µM (AID 2637;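 active means calcium signal ratio cut to more than 3 SD under the fully stimulated control mean yet still positive, in both repeats and the primary screen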); details: Fluo4 calcium flux, DAMGO, at 1 µM; stronger effect = higher value
[7] = target: Short transient receptor potential channel 4 (Mus musculus) (UniProt Q9QUQ5); experiment: mouse TRPC4 channel activators, dose response, cell-based, HEK293 TRPC4/mu-opioid, Fluo-4 calcium (AID 434937;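 active means primary screen activator hit with a dose response curve and TRPC4 channel activation at any tested dose; inactive means no activation, no dose response, or not a primary hit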)
[8] = target: Short transient receptor potential channel 4 (Mus musculus) (UniProt Q9QUQ5); experiment: TRPC4 positive allosteric modulators, dose response, cell-based, HEK293 TRPC4/mu-opioid, Fluo-4 calcium, EC20 DAMGO (AID 434941;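 active means earlier screen potentiator hit that boosts the TRPC4 ion channel at some dose, with a dose response; inactive means no potentiation, no dose response, or not a prior hit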;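 further: calcium entry triggered by an EC20 dose of DAMGO at the co-expressed mu-opioid receptor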)
[9] = target: Short transient receptor potential channel 4 (Mus musculus) (UniProt Q9QUQ5); experiment: mouse TRPC4 channel inhibitors, dose response, cell-based, HEK293 TRPC4/mu-opioid, Fluo-4 calcium (AID 434942;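 active means primary screen inhibitor hit that blocks the TRPC4 channel at some tested dose, yielding a dose curve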)
[10] = target: Short transient receptor potential channel 6 (Mus musculus) (UniProt Q61143); experiment: inhibition of mouse TRPC6 channel, confirmation, selectivity assay for TRPC4 inhibitor project, cell-based, HEK293, membrane potential dye, duplicate (AID 434948;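 active means active in primary screen and both duplicates, each dropping signal beyond three positive-control SD with fluorescence still positive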); details: HEK293 TRPC6, membrane potential dye fluorescence, at 10 µM, stimulated with maximal-effect acetylcholine; stronger effect = higher value
Chain of Short transient receptor potential channel 6 (Mus musculus) (Q61143 whole entry, looked up): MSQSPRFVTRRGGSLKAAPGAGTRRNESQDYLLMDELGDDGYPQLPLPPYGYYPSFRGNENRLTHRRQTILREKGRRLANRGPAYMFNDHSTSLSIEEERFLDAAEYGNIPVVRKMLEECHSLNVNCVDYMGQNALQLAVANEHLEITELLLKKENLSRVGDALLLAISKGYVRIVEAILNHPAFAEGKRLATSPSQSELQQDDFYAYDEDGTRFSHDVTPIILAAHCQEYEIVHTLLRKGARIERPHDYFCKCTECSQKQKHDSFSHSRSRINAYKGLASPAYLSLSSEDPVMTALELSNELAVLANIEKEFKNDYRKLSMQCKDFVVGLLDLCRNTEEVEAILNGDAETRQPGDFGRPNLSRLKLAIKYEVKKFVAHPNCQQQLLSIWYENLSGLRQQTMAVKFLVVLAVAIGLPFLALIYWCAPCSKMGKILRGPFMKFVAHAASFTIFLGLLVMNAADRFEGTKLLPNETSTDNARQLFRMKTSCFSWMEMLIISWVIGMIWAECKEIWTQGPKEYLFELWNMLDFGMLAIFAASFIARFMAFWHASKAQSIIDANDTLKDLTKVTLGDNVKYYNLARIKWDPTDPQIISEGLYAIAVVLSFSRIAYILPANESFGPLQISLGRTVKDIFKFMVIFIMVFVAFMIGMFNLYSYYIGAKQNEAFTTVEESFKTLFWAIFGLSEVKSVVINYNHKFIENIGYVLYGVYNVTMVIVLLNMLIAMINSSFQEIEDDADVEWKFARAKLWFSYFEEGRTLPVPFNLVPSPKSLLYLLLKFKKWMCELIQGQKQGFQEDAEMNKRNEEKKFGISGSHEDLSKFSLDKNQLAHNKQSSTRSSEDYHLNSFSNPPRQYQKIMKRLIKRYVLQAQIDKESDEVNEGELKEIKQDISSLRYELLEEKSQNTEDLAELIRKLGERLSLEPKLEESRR

[11] = target: Short transient receptor potential channel 6 (Mus musculus) (UniProt Q61143); experiment: activation of mouse TRPC6 channel, confirmation, selectivity assay for TRPC4 activator project, cell-based, HEK293, membrane potential dye, duplicate (AID 434950;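 active means membrane potential signal rise above negative control mean plus 3 SD in both duplicates, also active in the earlier TRPC4 screen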); details: HEK293 TRPC6, membrane potential fluorescence, at 10 µM; stronger effect = higher value
[12] = target: Short transient receptor potential channel 6 (Mus musculus) (UniProt Q61143); experiment: TRPC6 potentiation by TRPC4 potentiator hits, confirmation, selectivity assay for TRPC4 potentiator project, HEK293 cells, membrane potential dye, duplicate (AID 434952;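 active means compound raising the membrane signal above positive-control mean plus 3 SD in both repeats, and a primary screen hit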); details: HEK293 TRPC6, membrane potential dye fluorescence, at 10 µM, maximal acetylcholine added after compound; stronger effect = higher value
[13] = target: Short transient receptor potential channel 4 (Mus musculus) (UniProt Q9QUQ5); experiment: calcium flux activators in TRPC4/5HT1a cells, counter-screen for TRPC4 activator project, cell-based, second counter screen, HEK293 TRPC4/5HT1a, Fluo-4 (AID 434977;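 active means calcium signal rise above buffer-control mean plus 5 SD in both duplicates, and also a hit in the primary screen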); details: Fluo-4 calcium flux, at 10 µM; stronger effect = higher value
[14] = calcium flux inhibitors in TRPC4/5HT1a cells, confirmation, counter-screen for TRPC4 inhibitor project, cell-based, second counter screen, HEK293 TRPC4/5HT1a, Fluo-4 (AID 434978;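 active means primary screen active whose calcium signal fell more than 3 SD beyond the full-serotonin control mean in both duplicate plates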;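 further: serotonin given first at submaximal then at maximal dose after compound preincubation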); details: Fluo-4 calcium flux, at 10 µM, serotonin added to trigger calcium flux; stronger effect = higher value
[15] = test system: TRPC4 (mouse), co-expressed with 5HT1a in HEK293; experiment: calcium flux potentiators in TRPC4/5HT1a cells, confirmation, counter-screen for TRPC4 potentiator project, cell-based, second counter screen, HEK293 TRPC4/5HT1a, Fluo-4 (AID 434979); details: Fluo-4 calcium flux, at 10 µM, serotonin added at its EC20 dose; stronger effect = higher value
[16] = calcium flux activation in mu-opioid HEK293 cells, confirmation, counter-screen for TRPC4 activator project, cell-based, HEK293 mu-opioid receptor line (AID 449723;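 active means hit in primary screen, with calcium signal over 5 SD above buffer well mean in both duplicates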;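 further: counter screen cells carry the mu-opioid receptor alone and lack TRPC4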); details: Fluo-4 calcium fluorescence, at 10 µM; stronger effect = higher value
[17] = calcium flux enhancement in mu-opioid HEK293 cells, confirmation, counter-screen for TRPC4 allosteric potentiator project, cell-based, HEK293 mu-opioid receptor line (AID 449724;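 active means calcium signal rise more than 3 SD above the low-dose agonist control mean, in both duplicate plates and the primary screen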); details: Fluo-4 calcium flux, at 10 µM, compound added before EC20 DAMGO stimulus; stronger effect = higher value
[18] = thallium flux activation in parental CHO cells, counter-screen for KCNQ1 potentiator project (AID 493006;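 active means duplicate-averaged activation above buffer control mean plus 5 SD of those controls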;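 further: fluorescence ratio of max minus min over baseline after K+ and Tl+ depolarization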); details: parental CHO-K1 cells, FluxOR thallium flux, at 10 µM; stronger effect = higher value
[19] = target: Potassium voltage-gated channel subfamily KQT member 1 (Homo sapiens) (UniProt P51787); experiment: KCNQ1 potassium channel potentiators, confirmation, FluxOR thallium flux, CHO cells, duplicates (AID 493007;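 active means potentiation averaged over duplicate wells exceeding buffer-only control mean by more than 3 SD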;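 further: 0% = buffer-only wells and 100% = R-L3 activator control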); details: KCNQ1 cell line, FluxOR thallium flux fluorescence, at 10 µM; stronger effect = higher value, % of reference activator effect, buffer zero
Chain of Potassium voltage-gated channel subfamily KQT member 1 (Homo sapiens) (P51787 whole entry, looked up): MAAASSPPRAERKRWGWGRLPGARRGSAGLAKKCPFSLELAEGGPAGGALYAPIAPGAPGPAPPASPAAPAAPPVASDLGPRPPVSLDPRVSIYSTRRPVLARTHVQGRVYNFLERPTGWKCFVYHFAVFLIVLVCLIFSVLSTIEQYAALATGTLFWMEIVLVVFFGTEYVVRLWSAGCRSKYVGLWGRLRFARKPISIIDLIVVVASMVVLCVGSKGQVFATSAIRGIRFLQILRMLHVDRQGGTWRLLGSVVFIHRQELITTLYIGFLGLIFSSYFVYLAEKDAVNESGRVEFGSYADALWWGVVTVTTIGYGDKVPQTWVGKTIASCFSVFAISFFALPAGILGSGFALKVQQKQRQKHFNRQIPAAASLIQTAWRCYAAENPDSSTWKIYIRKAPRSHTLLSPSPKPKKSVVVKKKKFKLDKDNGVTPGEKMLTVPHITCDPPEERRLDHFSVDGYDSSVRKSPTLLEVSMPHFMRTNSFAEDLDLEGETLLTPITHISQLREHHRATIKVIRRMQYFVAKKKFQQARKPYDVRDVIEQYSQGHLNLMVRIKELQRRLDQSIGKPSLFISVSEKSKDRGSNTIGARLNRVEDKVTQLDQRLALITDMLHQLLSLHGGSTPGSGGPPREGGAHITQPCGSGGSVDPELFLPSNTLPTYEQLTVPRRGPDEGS

[20] = target: Potassium voltage-gated channel subfamily KQT member 2 (Rattus norvegicus) (UniProt O88943); experiment: rat KCNQ2 channel potentiation, selectivity assay for KCNQ1 potentiator project, KCNQ2-CHO-K1 cells (AID 493009;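 active means mean duplicate potentiation above the buffer control mean plus 5 SD of buffer wells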;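 further: assay conditions were tuned for KCNQ1 rather than KCNQ2 modulators; signal is max minus min fluorescence divided by baseline after thallium stimulus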); details: FluxOR thallium flux fluorescence, at 10 µM; stronger effect = higher value, scaled: buffer 0, activator control 100
Chain of Potassium voltage-gated channel subfamily KQT member 2 (Rattus norvegicus) (O88943 whole entry, looked up): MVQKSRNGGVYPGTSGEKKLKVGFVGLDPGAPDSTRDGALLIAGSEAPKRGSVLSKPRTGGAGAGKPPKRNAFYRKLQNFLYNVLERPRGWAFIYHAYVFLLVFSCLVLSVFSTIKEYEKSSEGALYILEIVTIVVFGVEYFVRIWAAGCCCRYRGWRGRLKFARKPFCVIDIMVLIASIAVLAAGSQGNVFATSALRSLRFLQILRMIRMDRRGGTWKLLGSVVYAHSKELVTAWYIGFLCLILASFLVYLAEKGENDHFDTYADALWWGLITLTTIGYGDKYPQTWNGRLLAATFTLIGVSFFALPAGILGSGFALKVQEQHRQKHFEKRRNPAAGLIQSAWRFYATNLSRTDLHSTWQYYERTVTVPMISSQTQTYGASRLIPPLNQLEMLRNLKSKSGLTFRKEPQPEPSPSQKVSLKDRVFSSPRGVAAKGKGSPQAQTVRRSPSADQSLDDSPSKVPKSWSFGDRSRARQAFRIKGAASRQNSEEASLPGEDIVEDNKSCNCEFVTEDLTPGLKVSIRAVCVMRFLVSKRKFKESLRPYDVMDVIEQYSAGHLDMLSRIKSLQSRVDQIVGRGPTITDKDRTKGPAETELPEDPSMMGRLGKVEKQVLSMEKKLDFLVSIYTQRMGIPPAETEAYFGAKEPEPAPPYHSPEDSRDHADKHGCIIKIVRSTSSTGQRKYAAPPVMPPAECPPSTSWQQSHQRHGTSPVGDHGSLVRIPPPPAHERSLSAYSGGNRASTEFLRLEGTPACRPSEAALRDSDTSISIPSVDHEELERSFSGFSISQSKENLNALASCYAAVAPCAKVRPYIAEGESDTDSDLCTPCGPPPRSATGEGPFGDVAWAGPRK

Cc1cc2oc(C(=O)N(Cc3cccs3)C3CCS(=O)(=O)C3)cc(=O)c2cc1Cl (configuration not stated)
inactive: outcome [1] | outcome [2] | outcome [3] | outcome [5] | outcome [6] | outcome [7] | outcome [8] | outcome [9] | outcome [10] | outcome [11] | outcome [12] | outcome [13] | outcome [14] | outcome [16] | outcome [17]
active: potentiation [4] 40% | potentiation [15] 66.3%

COC(=O)c1ccccc1N=Nc1c(C)[nH][nH]c1=O
inactive: outcome [1] | outcome [2] | outcome [3] | outcome [5] | outcome [6] | outcome [7] | outcome [8] | outcome [9] | outcome [10] | outcome [11] | outcome [12] | outcome [13] | outcome [14] | outcome [16] | outcome [17]
active: potentiation [4] 73% | potentiation [15] 14.7%

O=C(c1cc2cc(Br)cc(Br)c2oc1=O)N1CCCC1
active: potentiation [15] 15.8%
inactive: outcome [1] | outcome [2] | outcome [3] | outcome [4] | outcome [5] | outcome [6] | outcome [7] | outcome [8] | outcome [9] | outcome [10] | outcome [11] | outcome [12] | outcome [13] | outcome [14] | outcome [16] | outcome [17]

O=C(CCN1CCN(Cc2ccccc2)CC1)Nc1cccc(Br)c1
inactive: outcome [1] | outcome [2] | outcome [4] | outcome [5] | outcome [6] | outcome [7] | outcome [8] | outcome [9] | outcome [10] | outcome [11] | outcome [12] | outcome [13] | outcome [14] | outcome [15] | outcome [16] | outcome [17]
active: potentiation [3] 21%

Cn1c(=O)c2c(nc(SCCN3CCCCC3)n2Cc2ccccc2)n(C)c1=O
active: potentiation [4] 36% | potentiation [15] 50.5%
inactive: outcome [1] | outcome [2] | outcome [3] | outcome [5] | outcome [6] | outcome [7] | outcome [8] | outcome [9] | outcome [10] | outcome [11] | outcome [12] | outcome [13] | outcome [14] | outcome [16] | outcome [17]

Cc1cccc(C)c1NC(=O)NCCCN1CCN(c2ccccc2)CC1
inactive: outcome [1] | outcome [2] | outcome [3] | outcome [4] | outcome [5] | outcome [6] | outcome [7] | outcome [8] | outcome [9] | outcome [10] | outcome [11] | outcome [12] | outcome [13] | outcome [14] | outcome [15] | outcome [16] | outcome [17]

O=C(Nc1ccnn1C1CCN(Cc2cc3ccccc3[nH]2)CC1)C1CCOC1 (configuration not stated)
inactive: outcome [1] | outcome [2] | outcome [3] | outcome [4] | outcome [5] | outcome [6] | outcome [7] | outcome [8] | outcome [9] | outcome [10] | outcome [11] | outcome [12] | outcome [13] | outcome [14] | outcome [15] | outcome [16] | outcome [17]
active: activation [18] 163% | potentiation [19] 53.5% | potentiation [20] 180%

— PubChem BioAssay
